From PubChem BioAssay AID2069 (Sanford-Burnham Center for Chemical Genomics, 2009) come the findings set out here.

In all, about 1,200 compounds went through this assay and about 210 (18%) were called active. Rule as the data show it: active = inhibition above about 30%; inactive = the rest. Not all results are given here.

This test in a line: fluorescence readout artefact check – biochemical, HTRF, uHTS, artefact control for SUMOylation inhibitor project, confirmation (AID 2069). The note with it: HTRF interference counterscreen, at 35 µM, stronger effect = higher value. (TR-FRET usually uses a lanthanide donor and a delayed reading to cut background.)
Turning to `CCOc1ccc(S(=O)(=O)N2CCCC(C(=O)NCc3ccco3)C2)cc1` (stereo unspecified), the inhibition (in general, the drop in the measured response relative to a control, in per cent) was -1.5% (inactive).
With `CCCCC[C@H](O)/C=C/[C@@H]1[C@@H](C/C=C\CCCC(=O)OC)[C@@H](O)C[C@H]1O` the figure was 23.6% (inactive); with `O=c1c(C(c2ccccc2)c2c(O)sc3ccccc3c2=O)c(O)sc2ccccc12`, 4.95% (inactive).
With `Cc1ccc(C2Nc3cccc4cccc(c34)N2)s1`, the inhibition was -32.4% (inactive).
For `O=S(=O)(Nc1ccc(O)c2ccccc12)c1cccs1` the value was -16.9% (inactive); for `CN(C)/C=N/c1nc2nccc(-c3cccc(Cl)c3)n2n1`, 57.1% (active).
For the compound `Oc1ccc(NCc2cccc(OCc3ccccc3)c2)cc1`, the inhibition was -19.4% (inactive).
For `COc1ccc(C(=O)N2CCC(O)(c3ccc(F)cc3)CC2)cc1OC` the value was 39% (active); for `COc1cc2c(C#N)c(N3CCN(C)CC3)nc(N)c2c(N)n1`, 43.2% (active).
For `Cc1ccc2c(SCC(=O)NCc3ccco3)nc(-c3ccc(F)cc3)nc2c1` the value was -4.7% (inactive); for `Cc1ccc(S(=O)(=O)NNC(=S)Nc2c(Cl)cccc2Cl)cc1`, -4.65% (inactive); for `Cn1c(=O)c(Nc2ccc(O)cc2)c2c3c(cccc31)C(=O)c1ccccc1-2`, -3.25% (inactive).
With `Oc1ccc2ccccc2c1C=Nc1ccc(Cl)cn1` the figure was 37.1% (active); with `CCCCn1c(=O)[nH]c(=O)c2c1nc(-c1ccc(-c3ccc(F)cc3)o1)n2C`, 21.7% (inactive); with `CCN(CC)S(=O)(=O)c1ccc(C)c(NC(=O)CSc2ncc(C(F)(F)F)cc2Cl)c1`, -6.95% (inactive).
Regarding `O=[N+]([O-])c1ccc2[nH]c(O)c(N=NC(=S)Nc3cccnc3)c2c1`, the inhibition was -5.4% (inactive).
For `CCN(CC)C(=O)COc1ccc2oc(-c3ccco3)cc(=O)c2c1` the value was 43.6% (active).
For `O=C1C(NS(=O)(=O)c2cccs2)=C(N2CCN(c3cccc(C(F)(F)F)c3)CC2)C(=O)c2ccccc21`, the inhibition is -7.25% (inactive).
For `Cc1ccc2[nH]c3c(c2c1)CN(C(=O)CN1CCN(c2cccc(C)c2C)CC1)CC3`, the inhibition is 12.8% (inactive).
With `COc1ccc2nc(/C(C#N)=C\c3ccc(C(=O)O)cc3)[nH]c2c1` the figure was 47.6% (active); with `COc1cc2c(-c3ccc(O)cc3)nc3c(c(C)nn3-c3ccccc3)c2cc1OC`, 9.45% (inactive).
With `COc1cc(/C=C2\C(=O)N(c3ccc(S(N)(=O)=O)cc3)N=C2C)ccc1OC(=O)c1ccco1` the figure was 19.1% (inactive); with `COc1ccc2[nH]c3c(=O)n(CCCC(=O)NC4CCC(C)CC4)c(=S)[nH]c3c2c1` (stereo unspecified), 6.2% (inactive); with `COc1ccccc1CCn1c(N)c(C#N)c2nc3ccccc3nc21`, 17.6% (inactive).
With `COc1ccc(-c2cc(C(F)(F)F)n3ncc(C(=O)NCc4ccco4)c3n2)cc1` the figure was 44.1% (active); with `N=C1S/C(=C\c2ccco2)C(=O)N1c1ccc2c(c1)OCO2`, 12.6% (inactive); with `COc1ccc(CNC(=O)c2c(N)n(CCCN3CCOCC3)c3nc4ccccc4nc23)cc1`, 17.5% (inactive).
In the case of `O=c1c(-c2c(O)cc(O)c3c(=O)cc(-c4ccc(O)cc4)oc23)c(-c2ccc(O)cc2)oc2cc(O)cc(O)c12`, the inhibition is 35.6% (active).
As for `CC1=NN(c2ccccc2)C(=O)/C1=C\c1cn(CCC#N)nc1-c1ccc(Cl)cc1`, the inhibition is -15.8% (inactive).
Consider `CCCCCCC(C)OC(=O)c1ccccc1C(=O)O` (stereo unspecified), for which the inhibition was 3.05% (inactive).
With `Cc1ccc(Nc2nc(=O)c3cc([N+](=O)[O-])ccc3s2)cc1` the figure was 5.9% (inactive); with `COc1ccc2c(c1)CC/C(=C\Nc1ccc3c(c1)OCO3)C2=O`, -3.55% (inactive).
For `CC(=O)Nc1ccc(-c2cn3cccnc3n2)cc1` the value was 52.3% (active).
With `COc1ccc(-n2c(NC(=O)c3ccco3)c(C#N)c3nc4ccccc4nc32)cc1` the figure was 4.15% (inactive); with `S=C(Nc1ccc2nsnc2c1)NC1CCCCC1`, 10.2% (inactive); with `NS(=O)(=O)c1ccc(-c2ccc(/C=C3\NC(=S)NC3=O)o2)cc1`, -17.4% (inactive).
On to `Cc1ccc(Sc2cc(NCCCO)c([N+](=O)[O-])c3nonc23)cc1`, for which the inhibition is 0.15% (inactive).
With `O=c1cc(-c2ccc(F)cc2)[nH][nH]1` the figure was -7.15% (inactive).
With `CN1CCCc2cc3c(C(F)(F)F)cc(=O)oc3nc21` the figure was 57.5% (active); with `Cc1cccc2c(N=Nc3ccc(S(=O)(=O)Nc4cccc(Cl)c4)cc3[N+](=O)[O-])c(O)[nH]c12`, -2.75% (inactive).
With `COc1ccccc1Oc1c(C)oc2c(CN3CCN(C)CC3)c(O)ccc2c1=O`, the inhibition is 30.4% (active).
Consider `CCC(=O)N1CCc2cc(S(=O)(=O)NC(C(=O)NCc3ccc(C)cc3)C(C)C)ccc21` (stereo unspecified), for which the inhibition was -2.25% (inactive).
In the case of `COc1ccc2nc(NC(=O)CCc3ccc(OC)c(OC)c3)sc2c1`, the inhibition is 10.8% (inactive).
For `Fc1ccc(-c2nc3cnccn3c2NC2CCCC2)cc1` the value was 57.9% (active).
For `O=[N+]([O-])c1cc(CN2CCN(c3cccc(C(F)(F)F)c3)CC2)c2cccnc2c1O` the value was -18.5% (inactive); for `COc1ccc(CNC(=O)c2c(C)oc3c2C(=O)c2ccccc2C3=O)cc1`, 5.35% (inactive).
On to `CN(C)/C=N/c1nc2nccc(-c3cccnc3)n2n1`, for which the inhibition is 49.2% (active).
For `O=[N+]([O-])c1c(NCCO)cc(N2CCCCCC2)c2nonc12` the value was 22.4% (inactive); for `Nc1c(C(=O)Nc2ccccc2)sc2nc(-c3ccco3)ccc12`, 50.1% (active).
In the case of `[O-]/C(=C(\C(=S)Nc1cccc2ccccc12)[n+]1ccccc1)c1ccc(Cl)s1`, the inhibition was -8.3% (inactive).
With `COc1ccc(-n2nc3cc(C)c(N)c(Br)c3n2)cc1` the figure was -14.3% (inactive); with `Cn1cc2ccc(N)cc2n1`, 2.15% (inactive).
With `CCOc1cc(CNc2ccccc2SC)ccc1O` the figure was -6.3% (inactive); with `O=C(NNC(=O)c1sc2ccccc2c1Cl)Nc1ccc(Cl)cc1`, -5% (inactive); with `C=CCn1c(SCC(=O)N2N=C(c3ccco3)CC2c2ccco2)nnc1-c1ccncc1` (stereo unspecified), -5.2% (inactive).
For `Cc1nn(-c2ccccn2)c2c1C(=O)C(Br)CC2` (stereo unspecified) the value was -0.05% (inactive).
Turning to `Cc1oc(-c2ccc(F)cc2)cc1-c1nn2c(-c3ccoc3C)nnc2s1`, the inhibition was -3.45% (inactive).
In the case of `Nc1ccc(Br)c2cccnc12`, the inhibition was 11.4% (inactive).
With `O=C(NNc1cc(N2CCOCC2)nc(N2CCOCC2)n1)c1ccc([N+](=O)[O-])cc1` the figure was 1.6% (inactive); with `COc1ccc(C(=O)Nc2nc3c(s2)Cc2cc(OC)ccc2-3)cc1`, 5.45% (inactive); with `COCCNC(=O)c1c(N)n(CCCn2ccnc2)c2nc3ccccc3nc12`, 40% (active).
